LANA-H2A inh = blockers of LANA interaction with H2A/H2B – biochemical, FP readout, HTS, primary screen; inhibition, % (concentration not given with the values); cell-free LANA-H2A/H2B peptide, fluorescence polarization; AID 2629, 2010; actives 0.6% (n = 320,000); Protein LANA1 (Human herpesvirus 8 type P (isolate GK18)), Q9QR71; in the data active = inhibition mostly above about 10%, no sharp cut-off; inactive = mostly below about 6.7%
ALR inh = inhibitors of human ALR sulfhydryl oxidase, primary screen, biochemical, H2O2 detection, HRP-luminol luminescence, single point. FAD-linked sulfhydryl oxidase ALR (Homo sapiens), P55789. purified ALR, DTT oxidation. inhibition, % (concentration not given with the values). actives 3.8% (n = 290,000);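 active = mean replicate inhibition above about 79%, with every replicate also reaching it, limit read from the data; inconclusive = only one of the two criteria met; inactive = mean below limit and not every replicate reaching it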
rCAG binder = binders of r(CAG) RNA repeats, primary screen, biochemical, fluorescence; r(CAG) RNA repeat, TO-PRO-1 dye displacement fluorescence; inhibition, % at 3 µM; actives 1.3% (n = 370,000); AID 651821, 2012;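 active = inhibition above the plate cutoff, the mean of all test compounds on that plate plus 3 SD, cut at about 35% in these data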;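 note: 0% = DMSO alone and 100% = 100 µM mitoxantrone as full dye displacement; higher means more dye released from RNA so lower well fluorescence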
Rtt109 Vps75 = inhibitors of C. albicans Rtt109/Vps75 HAT, primary screen, biochemical, ThioGlo CoA-SH fluorescence, plate reader | Histone acetyltransferase RTT109 (Candida albicans (strain SC5314 / ATCC MYA-2876)), … | purified Rtt109/Vps75, 4 h | inhibition, % at 34.9 µM | actives 0.16% (n = 330,000) | AID 540336, 2011;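 active = inhibition of at least 50% in every replicate; inconclusive = best replicate reaches 50% inhibition but some replicates fall short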
PRMT1 FP inh = PRMT1 methyltransferase inhibitors, primary screen, biochemical, fluorescence polarization. Protein arginine N-methyltransferase 1 (Homo sapiens), Q99873. recombinant PRMT1, activity-based probe fluorescence polarization. inhibition, % at 2.79 µM. actives 1.3% (n = 370,000);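 active = inhibition above about 21% made by adding two undisclosed values, limit read from the data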
ABHD5-PLIN5 inh = ABHD5-PLIN5 interaction inhibitors, primary screen, cell lysate, split luciferase complementation, luminescence. Split G. princeps luciferase complementation, 4 h. inhibition, % at 4 µM. actives 0.78% (n = 360,000). AID 602281, 2012;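 active = inhibition above the mean inhibition across every tested compound plus 3 SD, cut at about 22% in these data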;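 note: 0% = DMSO only wells and the 100% control is not disclosed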
PRMT1 confirm = PRMT1 methyltransferase inhibitors, confirmation, biochemical, fluorescence polarization, triplicate | shares compounds with PRMT1 FP inh | recombinant His-PRMT1, activity-based probe fluorescence polarization | inhibition, % at 2.79 µM | actives 42% (n = 3,300);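 active = mean inhibition across replicates above the hit cutoff derived for the earlier primary screen, cut at about 22% in these data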
An asterisk follows results filed as active; ? = inconclusive; / = no result given; ! = not confirmed by another sample. Shown are actives, neighbours in structure and some others; about 5.9% of the full set was active somewhere.

SMILES	LANA-H2A inh	ALR inh	rCAG binder	Rtt109 Vps75	PRMT1 FP inh	ABHD5-PLIN5 inh	PRMT1 confirm
CC(C)N1CCC(C)(C(=O)Nc2ccccc2Oc2ccccc2)C1 (stereo not drawn)	/	/	-1	/	1	-5	/
NC(CO)C(=O)NNCc1ccc(O)c(O)c1O (stereo not drawn)	-11	68	2	79*!	30*	-8	41*
CC(=O)c1ccc(S(=O)(=O)NCC(=O)NC(c2nc3ccccc3[nH]2)C(C)C)cc1 (stereo not drawn)	2	99*	6	-4	34*	-11	38*
C=CCN1C[C@H](COC(=O)CSc2ccccc2)Oc2cccc(F)c2S1(=O)=O	/	/	2	/	3	/	/
CCS(=O)c1ccccc1C(=O)OCC(=O)Nc1cccc(S(=O)(=O)N2CCCCC2)c1 (stereo not drawn)	-2	/	7	-5	1	-1	/
N=c1c(C(=O)NCc2ccco2)cc2c(=O)n3ccccc3nc2n1Cc1ccccc1	-2	/	7	-28	-1	21	/
CC(=O)N1CCN(c2nc(N)c(C#N)c(CC#N)c2C#N)CC1	-3	49	1	-7	29*	13	-7
CC(=O)c1ccc([C@H](O)[C@@H](C(=O)N(C)c2ccccc2)C2CC2)cc1	/	/	2	/	-1	/	/
CCc1cc2cc(C)ccc2nc1SCC(=O)NNC(=O)c1ccco1	-1	7	3	-8	-5	-6	/
CCNc1cccc2c1C(=O)N(C)C2=O	-4	/	-42	0	44*	1	46*
Cc1ccccc1-c1ccc2c(c1)[C@@H]1C[C@H]3[C@@H](CN1CC2)[C@H](C)ON3C	/	/	4	/	-2	/	/
O=C(NCC1CCCO1)c1cc(-c2ccco2)nc2ccccc12 (stereo not drawn)	9	7	22	-145	73*	7	6
CSC1=N/C(=C\c2ccc(C)o2)C(=O)S1	-7	2	12	5	31*	-1	3
C[C@@H]1CN([C@@H](C)CO)C(=O)c2cc(NC(=O)C3CCCCC3)ccc2O[C@@H](C)CCCCO[C@@H]1CN(C)C(=O)CCCN(C)C	/	/	7	/	-5	-8	/
CCCc1cc(=O)[nH]c(SCC(=O)N2CCc3cc(OC)c(OC)cc3C2)n1	0	/	4	24	-2	7	/
CCCCc1c(-c2ccccc2OC)ncn1Cc1ccccc1Cl	/	/	-1	/	0	/	/
CN1/C(=C/C(=O)c2cccs2)Sc2ccccc21	1	12	0	0	25*	-3	1
CC1CCc2c(sc3[nH]c(=S)n(C)c(=O)c23)C1 (stereo not drawn)	2	7	4	4	7	1	/
COC(=O)c1sccc1NC(=O)Nc1ccccc1C	-8	11	0	5	0	-2	/
COC(=O)[C@@H](N)CS	-1	/	4	-1	49*	-25	75*
NC(=O)c1ccccc1NCC(=O)c1ccc(F)cc1	-9	-7	3	-1	34*	-5	3
Cc1ccc2nc(-c3ccc(NC(=O)CSc4nnc(-c5ccccc5)n4Cc4ccco4)cc3)sc2c1	/	/	19	/	25*	/	19
CSc1ccccc1NC(=O)CN(C)Cc1c(O)ccc2ccccc12	-4	4	3	-2	39*	17	30*
CCc1nc2ccc(C(=O)NCCCn3ccnc3)cn2c1N(C)Cc1ccc(N(C)C)cc1	/	/	0	/	-4	5	/
O=C(CSc1n[nH]c(-c2cccnc2)n1)Nc1cccc(Cl)c1	3	-8	4	0	2	4	/
SMILES	LANA-H2A inh	ALR inh	rCAG binder	Rtt109 Vps75	PRMT1 FP inh	ABHD5-PLIN5 inh	PRMT1 confirm
C[n+]1c2n(c3ccccc31)N=C(c1ccc(Cl)cc1)CS2	2	99*	5	9	40*	-11	18
COC(=O)Nc1ccc2c(c1)OCO2	-9	/	5	-2	2	-3	/
Fc1ccc(F)c(Cn2ccc3ccc(-c4ccc5ccn(Cc6cc(F)ccc6F)c5c4)cc32)c1	/	/	4	/	-1	/	/
COC(=O)[C@@]1(C)[C@H]2C(=O)N(Cc3ccccc3)C(=O)[C@H]2[C@H]2CN=C(SCC(=O)c3ccccc3)N21	/	/	8	-2	80*	-27	58*
COc1ccc(N2C(=O)CC(NC34CC5CC(CC(C5)C3)C4)C2=O)c(OC)c1 (stereo not drawn)	-3	-4	-4	-1	89*	20	4
O=C(NCSc1ccccc1)c1ccccc1	-3	-4	1	-8	2	-3	/
CC(=Nc1ccc(C)cc1C)c1sc2ccccc2c1O	-4	/	-1	/	27*	-2	16
O=C(CSC1=Nc2ccccc2C2CC=NN12)Nc1ccc2c(c1)OCO2 (stereo not drawn)	/	/	2	?	41*	-10	28*
CC(=O)NS(=O)(=O)c1ccc(NC(=O)/C=C/c2ccco2)cc1	0	7	6	4	37*	6	24*
Cc1cc(-c2ccco2)n(-c2ccccc2)n1	-5	-36	18	3	43*	17	21*
CCc1c2c(nc3ccc(OC(=O)N4CCC(N5CCCCC5)CC4)cc13)-c1cc3c(c(=O)n1C2)COC(=O)[C@]3(O)CC	-7	-19	2	-3	0	-2	/
Cn1cccc1C=NNC(=O)c1cc(-c2ccc(Cl)cc2)n[nH]1	/	/	10	/	25*	/	-7
CN(C(=O)c1ccccc1-c1ncc[nH]1)C1CCCN(Cc2ccccc2F)C1 (stereo not drawn)	4	-3	-5	-9	-2	-1	/
C=CCn1c(SCC(=O)NCc2ccc3c(c2)OCO3)nc2scc(-c3ccccc3)c2c1=O	3	-2	2	-2	3	2	/
O=C(Nc1ccn(CCCNCc2cccc3ccccc23)c(=O)n1)OCc1ccccc1	/	/	8	/	4	-1	/
CCCN(CCC)C(=O)CSc1nc2c(sc(=S)n2-c2ccc(OCC)cc2)c(=O)[nH]1	11	23	24	-9	-1	-2	/
O=C(COc1ccc(F)cc1Br)N1CCN(c2ncccn2)CC1	0	-11	-9	4	-4	-4	/
Cc1cccn2c(=O)c3cc(C#N)c(=NC(=O)c4ccncc4)n(CCCOC(C)C)c3nc12	8.9*	2	2	-32	26*	0	2
Cc1cc(NC(=O)CSc2nc(Cc3ccc(O)cc3)c(C)[nH]2)no1	-4	55	0	14	2	4	/
O=C(CSc1nnc(CNC(=O)c2c(F)cccc2F)o1)NCc1ccc2c(c1)OCO2	/	/	1	/	-5	1	/
Nc1nc2ccccc2cc1C(=O)NCc1ccc(-c2ccccc2)cc1	/	/	6	/	-3	4	/

Assay outcomes (PubChem BioAssay)
